Results: PubChem BioAssay
The source made the active and inactive calls.

Assays:
[1] = target: Albumin (Bos taurus) (UniProt P02769); experiment: compounds binding labelled BSA control protein – biochemical, small-molecule microarray, Alexa647 label, 635/667 nm fluorescence, artefact control for SMM control protein annotation, profiling panel (AID 1118); details: BSA-A647 binding, fluorescence 635 nm, higher = more signal;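 note: score merges 667 nm emission intensity and signal-to-noise per printed compound spot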
Albumin (Bos taurus), sequence (P02769 whole entry, looked up): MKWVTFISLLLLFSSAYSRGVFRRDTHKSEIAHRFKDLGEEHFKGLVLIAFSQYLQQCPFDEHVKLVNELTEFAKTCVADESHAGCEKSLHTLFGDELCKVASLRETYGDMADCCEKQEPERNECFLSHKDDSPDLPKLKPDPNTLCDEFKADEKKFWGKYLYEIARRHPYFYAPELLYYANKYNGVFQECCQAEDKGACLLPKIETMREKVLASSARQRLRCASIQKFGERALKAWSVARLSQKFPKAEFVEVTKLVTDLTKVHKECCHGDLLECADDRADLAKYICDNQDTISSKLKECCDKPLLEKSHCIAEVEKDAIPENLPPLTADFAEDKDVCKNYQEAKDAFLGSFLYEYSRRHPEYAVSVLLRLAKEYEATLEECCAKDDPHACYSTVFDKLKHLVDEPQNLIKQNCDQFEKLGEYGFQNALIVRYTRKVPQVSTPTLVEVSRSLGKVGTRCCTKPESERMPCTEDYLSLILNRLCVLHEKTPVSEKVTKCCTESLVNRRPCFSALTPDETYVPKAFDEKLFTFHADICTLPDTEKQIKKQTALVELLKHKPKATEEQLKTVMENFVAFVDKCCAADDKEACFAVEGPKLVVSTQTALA

[2] = probe aXIP binding to arrayed compounds – biochemical, NeuroSMM set, 635/667 nm fluorescence, primary screen (AID 1119); details: small-molecule microarray, higher = more signal, called active from +8 up or from −8 down;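 note: probe is the protein aXip251-270 applied at 1 µg/mL to compound-printed slides; binding of probe to printed compounds measured as 667 nm fluorescence plus signal to noise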
[3] = probe aNOTCH3 binding on compound microarray – biochemical, small-molecule microarray, 635/667 nm fluorescence, primary screen (AID 1120); details: higher = more signal;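 note: probe is a biotin-tagged antibody raised against NOTCH3 rather than NOTCH3 protein; score merges spot fluorescence near 667 nm with spot signal to noise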
[4] = probe aNOTCH2 binding on compound microarray – biochemical, small-molecule microarray, 635/667 nm fluorescence, primary screen (AID 1121); details: higher = more signal;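 note: score merges feature fluorescence read at 667 nm with its signal to noise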
[5] = target: Carbonic anhydrase 2 (Homo sapiens) (UniProt P00918); experiment: compounds binding carbonic anhydrase 2 – biochemical, small-molecule microarray, Alexa647-labelled CAII, profiling panel (AID 1122); details: CAII-A647 binding fluorescence, higher = more signal
[6] = COS7 lysate on small-molecule microarray, probe aHis, 635 nm (AID 1123); details: COS7 cell lysate, fluorescence, higher = more signal;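 note: z-score combines 667nm fluorescence intensity with signal-to-noise per printed compound spot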
[7] = probe aLAP1 signal on lysate-treated microarray – cell lysate, small-molecule microarray, COS7 lysate, primary screen (AID 1124); details: probe aLAP1, fluorescence, higher = more signal;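 note: lysate comes from COS7 cells expressing LAP1 and is applied at 0.3 µg/mL; score merges spot fluorescence near 667 nm with signal-to-noise over triplicate slides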
[8] = system: Sam68 (KHDRBS1); experiment: compounds binding KHDRBS1 protein – biochemical, small-molecule microarray, 635 nm fluorescence, primary screen (AID 1125); details: higher = more signal;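 note: score merges 667 nm channel intensity with signal to noise over triplicate slides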
[9] = system: Chordin-like protein 2 (CHRDL2); experiment: compounds binding chordin-like 2 – biochemical, small-molecule microarray, 635 nm fluorescence, primary screen (AID 1126); details: fluorescence 635 nm, higher = more signal;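 note: printed compound slides probed with Chrdl2 protein at 4 µg/mL for 1 h at 4 C; score merges 667 nm emission intensity with signal to noise over three replicate slides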
[10] = target: Concanavalin-A (Canavalia ensiformis) (UniProt P02866); experiment: compounds binding concanavalin A lectin – biochemical, small-molecule microarray, Alexa647 label, 635 nm, artefact control for SMM control protein annotation, primary screen (AID 1127); details: ConA-A647 binding fluorescence, higher = more signal;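 note: z combines 667 nm emission intensity with signal-to-noise across three replicate slides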
Concanavalin-A (Canavalia ensiformis), sequence (P02866 whole entry, looked up): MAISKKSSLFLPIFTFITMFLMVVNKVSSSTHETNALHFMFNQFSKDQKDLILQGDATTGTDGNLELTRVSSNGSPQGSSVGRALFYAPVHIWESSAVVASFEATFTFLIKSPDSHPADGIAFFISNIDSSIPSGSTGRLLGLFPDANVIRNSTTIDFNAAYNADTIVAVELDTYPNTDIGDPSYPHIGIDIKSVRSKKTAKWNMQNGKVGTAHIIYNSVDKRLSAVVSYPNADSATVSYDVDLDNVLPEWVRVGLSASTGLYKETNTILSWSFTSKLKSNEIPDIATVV

Row | SMILES | composite z-score [1] | composite Z-score [2] | composite z-score [3] | composite z-score [4] | composite z-score [5] | composite z-score [6] | composite z-score [7] | composite z-score [8] | composite z-score [9] | composite z-score [10]
1 | COC(=O)c1c(CC[C@@H](CO)NC(=O)N[C@@H](C)Cn2cc(C3(O)CCCC3)nn2)oc(C(C)=O)c1C(=O)OC | 0.815 | 0.42 (inactive) | 0.276 | -0.204 | 0.672 | 2.66 | 0.0377 | 0.481 | -0.425 | 0.484
2 | CCCCC(CC)C(O)C1C=CC2C(=O)NC(=O)C2N1Nc1ccccn1 (stereo not given) | 0.806 | 0.975 (inactive) | 0.0866 | -0.0071 | 0.677 | 2.53 | 0.321 | 1.27 | -0.105 | 0.86
3 | COc1cccc(C)c1NC(=O)O[C@H]1[C@H](OC(=O)Nc2ccccc2)[C@H](OC(=O)Nc2ccccc2)[C@@H](OC)O[C@@H]1CO | 0.958 | -0.922 (inactive) | -0.0647 | 0.0564 | 0.54 | 2.48 | 0.25 | 1.34 | -1.05 | 1.17
4 | COc1ccc(C#Cc2ccc3c(c2)[C@]2(C(=O)N3)[C@H](C(N)=O)[C@H]3C(=O)O[C@H](c4ccccc4)[C@H](c4ccccc4)N3[C@@H]2c2ccc(O)cc2)cc1 | 0.49 | 0.312 (inactive) | -0.0947 | -0.148 | 0.414 | 2.27 | 0.211 | 0.902 | -0.0806 | 0.985
5 | COc1ccccc1CN1C(=O)c2ccccc2[C@@H](C(=O)NCC(C)C)[C@@H]1c1ccc(CO)cc1 | -0.325 | 0.0829 (inactive) | -0.236 | -0.0226 | 0.623 | 0.368 | 0.537 | -0.134 | 0.0987 | 0.358
6 | C=C(/C(=C/C[C@@H](OC(=O)c1ccncc1)c1cccc(OCCO)c1)c1cc(C(=O)OC)ccc1OC)C(C)C | 0.482 | 0.25 (inactive) | 0.19 | -0.0207 | 0.597 | 1.23 | 0.763 | 1.21 | 0.859 | 0.996
7 | CCCCC(=C=CC[C@H](O)c1cccc(OCCO)c1)C[C@H](O)COCc1ccccc1 | 0.92 | 0.11 (inactive) | -0.179 | -0.107 | 0.697 | 0.972 | -0.501 | 0.435 | -0.592 | 0.0194
8 | COC(=O)[C@@]1(Cc2ccc(F)cc2)[C@H]2c3cc(C(=O)N(C)C)n(Cc4ccc(C)c(F)c4F)c3C[C@H]2CN1C(=O)c1ccccc1 | 0.751 | 0.818 (inactive) | 0.243 | 0.0742 | 0.713 | 3.15 | -0.0137 | 1.07 | -0.991 | 0.879
9 | C=CCOC(=O)[C@@H]1[C@H]2C(=O)O[C@H](c3ccccc3)[C@H](c3ccccc3)N2[C@H](c2ccc(OCCOC(=O)[C@H]3C[C@H]4C(=O)N[C@@H](Cc5ccccc5)C(=O)N4[C@H]3c3cccc(OCCO)c3)cc2)[C@@]12C(=O)Nc1ccc(I)cc12 | -0.868 | 0.111 (inactive) | 0.319 | -0.103 | 0.344 | 0.798 | 0.331 | 1.31 | 1 | 1.11
10 | CC(C)C[C@H]1NC(=O)[C@H](C)NC(=O)[C@@]23C(=O)N[C@@H](Cc4ccccc4)C2[C@H](C)[C@@]2(C)O[C@H]2C3/C=C/C/C=C\CNC1=O (stereo not given in full) | 0.876 | -0.155 (inactive) | -0.227 | -0.172 | 0.734 | -0.38 | -0.229 | 0.371 | 0.409 | -0.565
11 | COc1ccc([Si](C)(C)[C@@H]2[C@@H](CCO)O[C@]3(C(=O)N(Cc4ccccc4)c4ccc(N5CCCCC5=O)cc43)[C@H]2C)cc1 | 0.375 | -0.364 (inactive) | 0.924 | -0.108 | 0.08 | 0.72 | 0.0284 | 1.31 | 0.212 | 1.12
12 | COCCCNC(=O)[C@]1(CCS(=O)(=O)c2ccccc2)N=C(c2ccc(OCCCO)cc2)O[C@@H]1c1ccccc1 | 0.88 | -0.263 (inactive) | 0.558 | 0.284 | 0.751 | 2.99 | 1.75 | 1.3 | 0.0923 | 1.1
13 | C=CCOC(=O)[C@@H]1[C@H]2C(=O)O[C@H](c3ccccc3)[C@H](c3ccccc3)N2[C@H](c2ccc(OCCOC(=O)[C@@H]3C[C@@H]4C(=O)N[C@@H](CCCCNC(C)=O)C(=O)N4[C@@H]3c3ccc(O)cc3)cc2)[C@@]12C(=O)Nc1ccc(I)cc12 | -0.427 | 1.48 (inactive) | 0.844 | -0.0458 | 0.5 | 1.86 | 0.705 | 1.29 | 0.986 | 1.15
14 | COc1cc(C(O)C2C=CC3C(=O)NC(=O)C3N2Nc2ccc(Cl)cc2Cl)cc(OC)c1OC (stereo not given) | 0.254 | -0.762 (inactive) | 0.454 | 0.0956 | 0.752 | 2.99 | 0.115 | 0.79 | -0.0696 | 1.05
15 | CC(C)C(CO)N1C(=O)[C@@H]2[C@H]3C(=O)OCC=C[C@H]3OC23C=CCN(CCN2CCOCC2)C(=O)[C@@H]13 (stereo not given in full) | -0.36 | -0.0157 (inactive) | -0.125 | -0.164 | -0.111 | -0.332 | -0.0765 | 0.0784 | 0.446 | 0.166
16 | COc1ccc([Si](C)(C)[C@@H]2[C@@H](CCO)O[C@]3(C(=O)N(Cc4cccc(N5C(=O)COc6ccccc65)c4)c4ccccc43)[C@H]2C)cc1 | 0.663 | 0.215 (inactive) | -0.126 | -0.0576 | 0.163 | 1.35 | 0.0386 | 0.19 | -0.117 | 1.03
17 | C[N+](C)(C)CCCCCCNC(=O)[C@H]1C[C@H]2C(=O)N3CCC[C@H]3C(=O)N2[C@H]1c1cccc(OCCO)c1 | -0.564 | 0.491 (inactive) | 0.398 | -0.0135 | 0.662 | 1.73 | 0.787 | 0.976 | 1.03 | 1.15
18 | C[C@H]1ON(c2ccccc2)[C@@H](c2ccccc2)[C@@H]1C(=O)N1C(=O)OC[C@@H]1c1ccccc1 | 0.0537 | 1.2 (inactive) | -0.0493 | -0.118 | 0.259 | 0.46 | -0.0222 | 0.44 | 0.424 | 0.0565
19 | O=C1NC(=O)C2C1C=CC(C(O)c1ccc3c(c1)OCO3)N2Nc1ccc(Cl)cc1Cl (stereo not given) | 0.817 | 0.549 (inactive) | 0.144 | -0.063 | 0.566 | 3.03 | 1.19 | 0.355 | 0.26 | 0.148
20 | CCOC(=O)C1=CC[C@@H](c2ccc(N(CC)CC)cc2)N(S(=O)(=O)c2ccc(C)cc2)[C@H]1c1ccc([N+](=O)[O-])cc1 | 0.682 | 0.38 (inactive) | 0.0116 | -0.0097 | 0.473 | -0.507 | 0.769 | 0.317 | -0.724 | 0.588
21 | O=C(N1CCOCC1)[C@@]1(CCS(=O)(=O)c2ccccc2)COC(c2ccc(OCCCO)cc2)=N1 | 0.39 | 0.667 (inactive) | -0.0073 | -0.191 | 0.704 | 2.45 | -0.0296 | 0.605 | -0.034 | -0.257
22 | CCOC(=O)C[C@H]1[C@H](OC(=O)c2ccc(C(=O)c3ccccc3)cc2)[C@@H](NC(=O)C2CCCCC2)c2cc(OCCCO)ccc2N1C(=O)Cc1ccc(OC)cc1 | 0.442 | 0.442 (inactive) | 0.18 | 0.208 | 0.106 | 0.954 | 1.04 | 0.693 | 0.386 | 0.312
23 | O=C(CS)NCCCCCNC(=O)[C@@H]1C[C@@H]2C(=O)N3CCC[C@H]3C(=O)N2[C@@H]1c1ccc(O)cc1 | -0.683 | 0.647 (inactive) | -0.0587 | -0.151 | 0.636 | 1.86 | 0.363 | 0.928 | -0.0012 | 1.15
24 | COC(=O)[C@@]1(Cc2ccc(OC)cc2)[C@H]2c3cc(C(=O)N(C)C)n(Cc4cc(F)c(F)c(F)c4)c3C[C@H]2CN1C(=O)c1ccccc1 | 0.895 | -0.37 (inactive) | 0.578 | 0.212 | 0.767 | 2.73 | 0.331 | 1.11 | -0.0554 | 1.13
25 | C=CCN1C(=O)[C@@]2(O[C@@H](CCn3cc([C@H](O)c4ccccc4)nn3)[C@H]([Si](C)(C)c3ccc(OC)cc3)[C@H]2C)c2cc(NC(=O)c3ccc(OC)cc3)ccc21 | -0.105 | -0.0277 (inactive) | -0.0932 | -0.173 | 0.148 | 0.637 | 0.0719 | 1.03 | 0.271 | 0.713
26 | CN(C)C(=O)[C@@]1(CCC(=O)OC(C)(C)C)N=C(c2ccc(OCCCO)cc2)O[C@H]1c1ccccc1N=[N+]=[N-] | 1.03 | 0.0421 (inactive) | 0.315 | -0.0129 | 0.812 | 3.31 | 1.25 | 1.3 | -0.18 | 1.11
